# From the supplement of paper PMC8728848
# About 410 targets per protein were measured; listed, in parts, are those with the strongest signals and a random draw of the rest.
# B1: Epa1-NP-mutant-E227A (Candida glabrata), Q6VBJ0 (protein)
# chain: MILNPALFLNKCVCIYTTLILLLLTNGGYATSSNDISLASKDPTTFPLGCSPDITTPKKGLSMELYSYDFRKKGSYPCWDAAYLDPNYPRTGYKSHRLLAKVDGVTGNINFYYHATKGCTPQLGHLPASYNYPKPLTMTNFTMLLYGYFRPKVTGFHTFTISADDLLFVNFGAGNAFDCCRRDSSADHFGNYQAYAIWGSKTAKDELTVHLDAGVYYPIRLFYNNRAYDGALSFTFKTESNENTVSDFSEYFFSLDDTEEGCPGLISYDSSCASVKTSKIIGIDYHTETPNENLVPITKTIYHLGIPCTGTTTTPLCGSGFYDPLANKCVTINTSSTSSVTKTTSHTTSKEVSFHSSISSQKTLIPKSIPSPYGPIKSQSIPTEMETSSEISSSEYAFSDVISTPSHSPYTKKHSSLNSSSYTSTVIHSLTSYSISQGIFSTSLSEQNITSKSSTDKFSTATSMSNNITQSSIIISQFSTNNENYTTTSMHTSSDKISTETLNNSISTTTSILFSNSSTILKNNTTIISSDKDTHYHPVNPTIVCSTNKTEIICASITQPSISNSNNHWSSSVLKFNSTTVRSTLPSSAGSNETSINVPFSSSTESNTSTSSTSTSNSKMVRSTLPSSAGSNETSISVPFSSSTESNTSTSSTSTSNSKMVRSTLPSSAGSNETSINVPFSSSTESNTSTSSTSTSNSKTVRSTPFSSAGIIMTSLSQRNNKSASSYASSNSKCYNTADSCRKVHSTPSYLLTSSYTSEGVDYDCSLVSTKLKINDTNCVNNKHTTKSCLKTSVTTTIPTLEIKTARKSSSNTIGLHSYPTSSPNKSISSAPIIGYISSFKTIKTASPSYQTSDLTTITTITSLNNPGSTAVENTHESNDKSRKTSSNDISSKHSVIKETKDAVESSNKSHQTNTLKCSSIIIASSSHNSYESLGGTTLTLTLSKVYSPQNNDTLPFLEISEVNPSRTVLPESSKMMQYLTSTEERNKTARNTIATNIVSISTFHFEGEGNAIRMGYTQLLLMLIGIIVMNIGT
# Key:
# Experiment in all cases: glycan array binding signal (z-score within array); higher = stronger binding
# Conditions in all cases: glycan notation: IUPAC condensed, linker removed; mutation: E227A
# [1] = target: Fuc(a1-2)Gal(b1-3)GalNAc(a1-3)[Fuc(a1-2)]Gal(b1-4)Glc
# Summary of the method: (§1)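 Glycan array binding is given as a within-array Z-score, which can be read as non-binding when negative. The arrays, 3228 of them, came from the Consortium for Functional Glycomics database and were retained only where the protein sequence was available. Z-scores were averaged across arrays of the same protein sequence at different concentrations or buffers and across linkers.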
# [2] = target: Fuc(a1-2)Gal(b1-3)GlcNAc(b1-3)[Gal(b1-4)GlcNAc(b1-6)]Gal(b1-4)Glc
# Summary of the method: as §1
# [3] = target: Fuc(a1-2)Gal(b1-3)[Fuc(a1-4)]GlcNAc(b1-2)Man(a1-3)[Fuc(a1-2)Gal(b1-3)[Fuc(a1-4)]GlcNAc(b1-2)Man(a1-3)]Man(b1-4)GlcNAc(b1-4)GlcNAc
# Summary of the method: as §1
# [4] = target: Fuc(a1-2)Gal(b1-4)Fuc(a1-3)]GlcNAc(b1-2)Man(a1-3)[Fuc(a1-2)Gal(b1-4)[Fuc(a1-3)]GlcNAc(b1-2)Man(a1-6)]Man(b1-4)GlcNAc(b1-4)GlcNAc
# Summary of the method: as §1
# [5] = target: Fuc(a1-2)[Gal(a1-3)]Gal(b1-3)GlcNAc(b1-3)GalNAc
# Summary of the method: as §1
# [6] = target: Fuc(a1-2)[Gal(a1-3)]Gal(b1-4)[Fuc(a1-3)]GlcNAc(b1-3)GalNAc
# Summary of the method: as §1
# [7] = target: Fuc(a1-2)[Gal(a1-4)]Gal(b1-4)GlcNAc
# Summary of the method: as §1
# [8] = target: Fuc(a1-2)[GalNAc(a1-3)]Gal(b1-3)GlcNAc(b1-3)GalNAc
# Summary of the method: as §1
# [9] = target: Fuc(a1-2)[GalNAc(a1-3)]Gal(b1-4)[Fuc(a1-3)]GlcNAc
# Summary of the method: as §1
# [10] = target: Fuc(a1-2)[GalNAc(b1-3)]Gal
# Summary of the method: as §1
# [11] = target: Fuc(a1-3)[Gal(b1-4)]GlcNAc6S
# Summary of the method: as §1
# [12] = target: Fuc(a1-3)[Gal3S(b1-4)]Glc
# Summary of the method: as §1
# Gal(b1-2)Gal = target: Gal(b1-2)Gal
# Summary of the method: as §1
# Gal(b1-3)Gal(b1-4)GlcNAc = target: Gal(b1-3)Gal(b1-4)GlcNAc
# Summary of the method: as §1
# Gal(b1-3)GalNAc = target: Gal(b1-3)GalNAc
# Summary of the method: as §1
# [13] = target: Gal(b1-3)GalNAc(b1-4)Gal(b1-4)Glc
# Summary of the method: as §1
# [14] = target: Gal(b1-3)GlcNAc(a1-6)Gal(b1-4)GlcNAc
# Summary of the method: as §1
# [15] = target: Gal(b1-3)GlcNAc(b1-6)Gal(b1-4)GlcNAc
# Summary of the method: as §1
# Gal(b1-3)GlcNAc6S = target: Gal(b1-3)GlcNAc6S
# Summary of the method: as §1
# Gal(b1-4)Glc = target: Gal(b1-4)Glc
# Summary of the method: as §1
# [16] = target: Gal(b1-4)GlcNAc(b1-3)Gal(b1-4)GlcNAc(b1-3)Gal(b1-4)GlcNAc(b1-2)Man(a1-3)[Gal(b1-4)GlcNAc(b1-3)Gal(b1-4)GlcNAc(b1-3)Gal(b1-4)GlcNAc(b1-2)Man(a1-6)]Man(b1-4)GlcNAc(b1-4)GlcNAc
# Summary of the method: as §1
# [17] = target: Gal(b1-4)GlcNAc(b1-3)Gal(b1-4)GlcNAc(b1-3)Gal(b1-4)GlcNAc(b1-2)[Gal(b1-4)GlcNAc(b1-3)Gal(b1-4)GlcNAc(b1-3)Gal(b1-4)GlcNAc(b1-6)]Man(a1-6)[Gal(b1-4)GlcNAc(b1-3)Gal(b1-4)GlcNAc(b1-3)Gal(b1-4)GlcNAc(b1-2)Man(a1-3)]Man(b1-4)GlcNAc(b1-4)[Fuc(a1-6)]GlcNAc
# Summary of the method: as §1
# [18] = target: Gal(b1-4)GlcNAc(b1-6)[Gal(b1-3)]GalNAc
# Summary of the method: as §1
# Gal3S(b1-4)Glc = target: Gal3S(b1-4)Glc
# Summary of the method: as §1
# Gal6S(b1-3)GlcNAc6S = target: Gal6S(b1-3)GlcNAc6S
# Summary of the method: as §1
# Gal6S(b1-4)Glc = target: Gal6S(b1-4)Glc
# Summary of the method: as §1
# Gal6S(b1-4)Glc6S = target: Gal6S(b1-4)Glc6S
# Summary of the method: as §1
# Gal6S(b1-4)GlcNAc = target: Gal6S(b1-4)GlcNAc
# Summary of the method: as §1
# Gal6S(b1-4)GlcNAc6S = target: Gal6S(b1-4)GlcNAc6S
# Summary of the method: as §1
# GalNAc(b1-4)GlcNAc6S = target: GalNAc(b1-4)GlcNAc6S
# Summary of the method: as §1
# GalNAc4S6S(b1-4)GlcNAc = target: GalNAc4S6S(b1-4)GlcNAc
# Summary of the method: as §1
# Glc(a1-6)Glc(a1-6)Glc = target: Glc(a1-6)Glc(a1-6)Glc
# Summary of the method: as §1
# [19] = target: GlcNAc(a1-4)Gal(b1-4)GlcNAc
# Summary of the method: as §1
# [20] = target: GlcNAc(a1-4)Gal(b1-4)GlcNAc(b1-3)Gal(b1-4)Glc
# Summary of the method: as §1
# [21] = target: GlcNAc(b1-2)Man(a1-3)[GlcNAc(b1-2)Man(a1-6)]Man(b1-4)GlcNAc(b1-4)GlcNAc
# Summary of the method: as §1
# GlcNAc(b1-3)Fuc = target: GlcNAc(b1-3)Fuc
# Summary of the method: as §1
# [22] = target: GlcNAc(b1-3)Gal(b1-3)GalNAc
# Summary of the method: as §1
# [23] = target: GlcNAc(b1-3)Gal(b1-4)GlcNAc(b1-3)Gal(b1-4)GlcNAc(b1-2)[GlcNAc(b1-3)Gal(b1-4)GlcNAc(b1-3)Gal(b1-4)GlcNAc(b1-6)]Man(a1-6)[GlcNAc(b1-3)Gal(b1-4)GlcNAc(b1-3)Gal(b1-4)GlcNAc(b1-2)Man(a1-3)]Man(b1-4)GlcNAc(b1-4)[Fuc(a1-6)]GlcNAc
# Summary of the method: as §1
# [24] = target: GlcNAc(b1-3)Gal(b1-4)GlcNAc(b1-6)[GlcNAc(b1-3)Gal(b1-3)]GalNAc
# Summary of the method: as §1
# GlcNAc(b1-3)GalNAc = target: GlcNAc(b1-3)GalNAc
# Summary of the method: as §1
# [25] = target: Man(a1-2)Man(a1-3)[Man(a1-2)Man(a1-6)]Man
# Summary of the method: as §1
# [26] = target: Man(a1-2)Man(a1-3)[Man(a1-6)]Man(a1-6)[Man(a1-2)Man(a1-3)]Man(b1-4)GlcNAc(b1-4)GlcNAc
# Summary of the method: as §1
# [27] = target: Man(a1-3)[Man(a1-6)]Man(a1-6)[Man(a1-3)]Man
# Summary of the method: as §1
# [28] = target: Neu5Ac(a2-3)Gal(b1-3)[Fuc(a1-4)]GlcNAc
# Summary of the method: as §1
# [29] = target: Neu5Ac(a2-3)Gal(b1-3)]Neu5Ac(a2-3)Gal(b1-4)]GlcNAc
# Summary of the method: as §1
# [30] = target: Neu5Ac(a2-3)Gal(b1-4)GlcNAc(b1-3)Gal(b1-4)GlcNAc(b1-3)Gal(b1-4)GlcNAc
# Summary of the method: as §1
# [31] = target: Neu5Ac(a2-3)Gal(b1-4)[Fuc(a1-3)]GlcNAc(b1-3)GalNAc
# Summary of the method: as §1
# [32] = target: Neu5Ac(a2-3)Gal(b1-4)[Fuc(a1-3)]GlcNAc(b1-6)[Neu5Ac(a2-3)Gal(b1-3)]GalNAc
# Summary of the method: as §1
# [33] = target: Neu5Ac(a2-6)Gal(b1-4)GlcNAc(b1-2)Man(a1-3)Man(b1-4)GlcNAc(b1-4)GlcNAc
# Summary of the method: as §1
# [34] = target: Neu5Ac(a2-6)Gal(b1-4)GlcNAc(b1-2)Man(a1-6)[Man(a1-3)]Man(b1-4)GlcNAc(b1-4)GlcNAc
# Summary of the method: as §1
# [35] = target: Neu5Ac(a2-6)Gal(b1-4)GlcNAc(b1-3)Gal(b1-4)GlcNAc(b1-6)[Gal(b1-3)]GalNAc
# Summary of the method: as §1
# [36] = target: Neu5Ac(a2-8)Neu5Ac(a2-8)Neu5Ac(a2-3)[Gal(b1-3)GalNAc(b1-4)]Gal(b1-4)Glc
# Summary of the method: as §1
binder,measurement,setting,value
B1,glycan array binding signal (z-score),[1],-0.214
same,glycan array binding signal (z-score),[2],-0.138
same,glycan array binding signal (z-score),[3],-0.162
same,glycan array binding signal (z-score),[4],-0.184
same,glycan array binding signal (z-score),[5],-0.204
same,glycan array binding signal (z-score),[6],-0.168
same,glycan array binding signal (z-score),[7],-0.221
same,glycan array binding signal (z-score),[8],-0.197
same,glycan array binding signal (z-score),[9],-0.13
same,glycan array binding signal (z-score),[10],-0.161
same,glycan array binding signal (z-score),[11],-0.143
same,glycan array binding signal (z-score),[12],-0.172
same,glycan array binding signal (z-score),Gal(b1-2)Gal,-0.041
same,glycan array binding signal (z-score),Gal(b1-3)Gal(b1-4)GlcNAc,2.03
same,glycan array binding signal (z-score),Gal(b1-3)GalNAc,1.28
same,glycan array binding signal (z-score),[13],3.42
same,glycan array binding signal (z-score),[14],-0.057
same,glycan array binding signal (z-score),[15],7.88
same,glycan array binding signal (z-score),Gal(b1-3)GlcNAc6S,1.37
same,glycan array binding signal (z-score),Gal(b1-4)Glc,-0.13
same,glycan array binding signal (z-score),[16],0.626
same,glycan array binding signal (z-score),[17],1.15
same,glycan array binding signal (z-score),[18],1.27
same,glycan array binding signal (z-score),Gal3S(b1-4)Glc,-0.193
same,glycan array binding signal (z-score),Gal6S(b1-3)GlcNAc6S,1.88
same,glycan array binding signal (z-score),Gal6S(b1-4)Glc,4.56
same,glycan array binding signal (z-score),Gal6S(b1-4)Glc6S,6.39
same,glycan array binding signal (z-score),Gal6S(b1-4)GlcNAc,5.93
same,glycan array binding signal (z-score),Gal6S(b1-4)GlcNAc6S,15.2
same,glycan array binding signal (z-score),GalNAc(b1-4)GlcNAc6S,-0.184
same,glycan array binding signal (z-score),GalNAc4S6S(b1-4)GlcNAc,-0.197
same,glycan array binding signal (z-score),Glc(a1-6)Glc(a1-6)Glc,-0.201
same,glycan array binding signal (z-score),[19],-0.198
same,glycan array binding signal (z-score),[20],-0.194
same,glycan array binding signal (z-score),[21],-0.191
same,glycan array binding signal (z-score),GlcNAc(b1-3)Fuc,-0.185
same,glycan array binding signal (z-score),[22],-0.176
same,glycan array binding signal (z-score),[23],-0.163
same,glycan array binding signal (z-score),[24],-0.207
same,glycan array binding signal (z-score),GlcNAc(b1-3)GalNAc,-0.214
same,glycan array binding signal (z-score),[25],-0.166
same,glycan array binding signal (z-score),[26],-0.198
same,glycan array binding signal (z-score),[27],-0.196
same,glycan array binding signal (z-score),[28],-0.197
same,glycan array binding signal (z-score),[29],-0.213
same,glycan array binding signal (z-score),[30],-0.202
same,glycan array binding signal (z-score),[31],-0.12
same,glycan array binding signal (z-score),[32],-0.16
same,glycan array binding signal (z-score),[33],-0.2
same,glycan array binding signal (z-score),[34],-0.2
same,glycan array binding signal (z-score),[35],0.553
same,glycan array binding signal (z-score),[36],-0.194
